Rows were chosen to be rich in hits. Some 6.6% of all compounds tested hit in one or more screens of this group.
TSG101-PTAP inh: blocks PTAP/TSG101 interaction to inhibit HIV-1 budding. Q99816. Fluorescence polarization, FITC-PTAP peptide / Tsg101 binding. Potency, µM (top dose mostly 115 µM), for inactives: at the highest dose activity change, negative = inhibition, actives largely listed as inhibitors. 340,000 tested, under 10 active; active = well fitted inhibition curve with a large enough effect in the main read-out, with a control signal flat, not every such curve was filed as active; inconclusive = small, poorly fitted or top-dose-only effect, or effect the other way, or a change in a side signal; inactive = no such curve, though single readings can be large or run the other way; note: % of control where 0% means no effect
Target sequence (Q99816 whole entry, looked up): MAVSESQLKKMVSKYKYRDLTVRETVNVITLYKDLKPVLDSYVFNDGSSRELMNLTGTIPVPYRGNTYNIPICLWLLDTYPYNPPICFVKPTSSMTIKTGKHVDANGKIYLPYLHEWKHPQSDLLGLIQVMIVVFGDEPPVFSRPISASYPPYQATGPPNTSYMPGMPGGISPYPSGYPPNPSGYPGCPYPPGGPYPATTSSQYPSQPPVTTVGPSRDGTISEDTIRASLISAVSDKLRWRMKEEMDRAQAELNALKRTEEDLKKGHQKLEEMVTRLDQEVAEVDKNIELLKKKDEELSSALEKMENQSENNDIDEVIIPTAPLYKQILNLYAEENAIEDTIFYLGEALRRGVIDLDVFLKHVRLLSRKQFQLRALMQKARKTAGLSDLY
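Compounds were pin-transferred onto Tsg101 binding domain (10 uM final) in HEPES pH 7.5 buffer, then FITC-PTAP peptide was added at 50 nM final. After 20 min at RT, polarization reported peptide displacement across a qHTS concentration series.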
KB-3-1 tox: KB-3-1 parental cell cytotoxicity. KB-3-1 viability, CellTiter-Glo ATP luminescence, 72 h. Potency, µM (doses to about 46.1 µM), usual class: cytotoxic. 400,000 compounds, 1.4% hits; note: % is set by controls: 0 for no effect and ±100 for the full control effect; nearly all actives have a fitted effect of over 60% in size
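Parental KB-3-1 viability, qHTS format: 72 h compound exposure, 37 °C; CellTiter-Glo; media-only wells and DMSO plates as controls; concentration-effect fits on corrected data.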
MCF10A rerep: induces DNA re-replication in MCF 10a normal breast cells | MCF 10A DNA re-replication, Hoechst nuclear intensity, 48 h | Potency, µM (doses to about 46.1 µM), inactives show at the top dose activity, positive = re-replication, most hits filed as activators | 350,000 compounds, 2.9% hits; note: % of control where 0% means no effect; nearly all actives have a fitted effect of over 50% in size
KB-V1 cytotox: KB-V1 MDR subline cytotoxicity | Potency, µM (doses to about 46.1 µM), usual class: cytotoxic | 400,000 compounds, 3.4% hits | KB-V1 MDR cells viability, CellTiter-Glo, 72 h; note: % is set by controls: 0 for no effect and ±100 for the full control effect; nearly all actives have a fitted effect of over 60% in size
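qHTS viability screen in drug-selected KB-V1 MDR cells: 72 h compound treatment at 37 degrees C, ATP luminescence end point.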
SW480 rereplic: inducers of DNA re-replication in SW480 colon cancer cells; SW480 DNA re-replication, Hoechst DNA content imaging, 48 h; Potency, µM (top dose mostly 46.1 µM), inactives show at the highest dose re-replication activation, actives largely listed as activators; 340,000 compounds, 1.8% hits; note: % of control where 0% means no effect; nearly all actives have a fitted effect of over 55% in size
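250 cells/well; 23 nL cpd via pin tool; 48 hr, 37 C, 5% CO2; Hoechst 40 min; imager read of total nuclear intensity, ex 405/em 500-530 nm.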
RGS4 inhibitor: blocks human RGS4-accelerated GTP hydrolysis | Transcreener GDP fluorescence polarization, RGS4-accelerated GTP hydrolysis | AID 504845 | Potency, µM (top dose mostly 114 µM), for the others: top-dose activity change, negative = inhibition, most hits filed as inhibitors | 390,000 compounds, 0.039% hits | P49798; note: % is set by controls: 0 for no effect and ±100 for the full control effect; nearly all actives have a fitted effect of over 75% in size
Target sequence (P49798 whole entry, looked up): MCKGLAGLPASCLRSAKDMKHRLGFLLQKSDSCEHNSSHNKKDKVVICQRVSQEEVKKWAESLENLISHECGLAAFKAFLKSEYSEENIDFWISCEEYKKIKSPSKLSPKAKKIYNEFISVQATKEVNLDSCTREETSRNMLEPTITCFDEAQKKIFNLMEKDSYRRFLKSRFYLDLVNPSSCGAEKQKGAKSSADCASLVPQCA
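MLSMR compounds (23 nl, pin-transferred) preincubated 10 min at room temperature with a 500nM (2x) first reagent, then RGS4 at 900nM (2x) plus Transcreener GDP mix added; fluorescence polarization (620/688 nm) read before and after 90 min at 30 °C.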
* hit, by the source's call; i = inactive; ? = inconclusive; nt = no result shown; ! = a repeat was not active; [ ] = remark or other dose. Unless noted, calls come from the whole dose curve; as a rule, active = well fitted curve in the direction sought with a large enough effect; inconclusive = small, poorly fitted or top-dose-only effect, or another doubt; inactive = no such curve, though single readings can be large; an effect the other way counts as inactive or inconclusive. Potency is the fitted concentration of half-maximal effect.

SMILES | TSG101-PTAP inh | KB-3-1 tox | MCF10A rerep | KB-V1 cytotox | SW480 rereplic | RGS4 inhibitor
CC(C)Oc1ccc(CNC(=O)c2ccc(NC(=O)N3CCSc4ncccc43)cc2)cc1 | nt | i | nt | i | nt | 32.0%
COc1cc2c(cc1OC)C(c1c(Cl)cccc1Cl)=NCC2 | nt | 20.6µM* | nt | ? | nt | nt
CCc1c(C)c(C#N)c2nc3ccccc3n2c1-n1nc(C)cc1C | -0.2% | i | 1.7% | ? | -1.4% | 25.3%
O=c1c2cccnc2[nH]c(=S)n1CCCN1CCN(c2ccccc2F)CC1 | -9.3% | 13µM* | ? | i | -0.6% | 5.9%
O=C(NCCN1CCN(c2cccc(Cl)c2)CC1)C1COc2ccccc2C1 (stereo unspecified) | nt | nt | nt | nt | nt | 20.0%
Oc1ccc(Br)cc1C1C=C(c2ccc3c(c2)OCO3)NC(c2c(F)cccc2Cl)N1 (stereo unspecified) | nt | nt | nt | nt | nt | 2.4%
Cc1c(OCC(=O)NC2CC(C)(C)NC(C)(C)C2)ccc2c3c(c(=O)oc12)CCC3 | -6.1% | i | 11.2% | i | ? | 11.4%
Cc1ccccc1-c1ncc(CN2CCN(C3CCCC3)C(CCO)C2)cn1 (stereo unspecified) | 0.1% | i | 4.2% | i | -10.1% | -22.8%
CC(=NNC(=S)N1CCN(c2ccccn2)CC1)c1nccs1 | -0.5% | ? | ? | ? | ? | ?
Cc1nc2ccccn2c1C(=O)N/N=C/c1cc(C)n(-c2ccc(Cl)cc2)c1C | -5.4% | i | 3.4% | i | 0.9% | -23.1%
CC(NC(=O)Cc1ccc(NS(=O)(=O)c2cccc(C(F)(F)F)c2)cc1)c1ccccn1 (stereo unspecified) | -2.9% | ? | 12.5% | 20.6µM* | -7.0% | 10.6%
Cc1cccc(C)c1NC(=O)CN(C)S(=O)(=O)c1ccc2c(c1)n(C)c(=O)c(=O)n2C | nt | i | nt | ? | nt | 6.6%
COc1ccc(CN(C)CC(=O)NC2CCCc3ccccc32)cc1OC (stereo unspecified) | -0.5% | i | ? | ? | 4.11µM* | 3.4%
O=C(NCc1ccccc1)C1Cc2c(-c3ccc4c(c3)OCO4)ccnc2O1 (stereo unspecified) | nt | 0.82µM* | nt | 1.16µM* | nt | nt
COC(=O)/C=C1\SC(=NC(=O)c2ccc(OC)cc2)NC1=O | -0.1% | i | -1.7% | i | -3.9% | -40.1%
COc1ccc(/C=C2\SC(=S)N(CC(=O)N(C)C3CCS(=O)(=O)C3)C2=O)cc1 (stereo unspecified) | -5.5% | i | 20.6µM* | i | ? | -31.7%[56.9 µM]
Cc1cc(OCCCn2c(CCNC(=O)C3CCCCC3)nc3ccccc32)ccc1Cl | nt | nt | nt | nt | nt | 12.5%
O=C(CSc1ncccc1C(=O)O)c1ccccc1F | -4.3% | i | 7.5% | i | 4.1% | -6.5%
COc1cc(/C=N/Nc2nc3ccccc3s2)ccc1OC(=O)c1ccccc1F | 3.1% | ? | 20.6µM* | ? | ? | 2.7%
CCc1nc(SC)ncc1C(=O)NCc1cccc(Br)c1 | nt | i | nt | i | nt | 8.2%
O=C(Nc1nn(Cc2ccc(Cl)cc2)cc1Br)c1ccc(COc2ccccc2Cl)o1 | -1.2% | ? | -1.3% | 16.4µM* | -9.2% | 0.9%
Cc1ccc(S(=O)(=O)N2CCn3cccc3C2C)cc1 (stereo unspecified) | -2.8% | i | ? | 13µM* | 2.2% | 16.6%
O=C(Nc1cccc(Cl)c1)Nc1nc(-c2ccccc2)cs1 | 22.1% | i | 0.82µM* | i | 6.0% | -14.3%
O=C(NCCCN1CCN(c2cccc(Cl)c2)CC1)c1nc(-c2ccncc2)no1 | 1.2% | i | 20.7% | 4.11µM* | -0.9% | -8.4%
COc1ccc(C2=NC(C)(C)N(CC(=O)Nc3cccc(C)c3)C2=O)cc1 | nt | nt | nt | nt | nt | -6.9%
SMILES | TSG101-PTAP inh | KB-3-1 tox | MCF10A rerep | KB-V1 cytotox | SW480 rereplic | RGS4 inhibitor
Cc1ccc(C)c(N2CCN(C(=O)CCS(=O)(=O)c3cc(Br)cc4c3N(C(=O)C3CC3)CC4)CC2)c1 | nt | i | nt | i | nt | 8.7%
O=C(NCc1ccc(Cl)cc1)c1ccc(Cn2cc(C(F)(F)F)ccc2=O)cc1 | -4.9% | i | 17.8% | 16.4µM* | -4.6% | 34.4%
COc1ccc(C(=O)/C=C/c2cn(CC(O)CN3CCN(C)CC3)c3ccccc23)cc1OC (stereo unspecified) | ? | i | 10.3µM* | i | 23.1µM* | ?
Cc1[nH]nc(N=CC2=C(O)CC(C)(C)CC2=O)c1-c1ccccc1 | -4.9% | ? | 18.0% | 23.1µM*! | -4.4% | -2.7%
COc1ccc(OC)c(/C=C(/C#N)c2nc(-c3ccc(-c4ccccc4)cc3)cs2)c1 | nt | nt | nt | nt | nt | -25.6%
COc1ccc(C2=NOC(C(=O)N3CCCCCC3)C2)cc1OC (stereo unspecified) | -0.5% | i | -6.7% | 18.4µM* | -7.3% | -11.1%
COc1ccccc1NC(=O)C(C)Sc1nnc2ccc3ccccc3n12 (stereo unspecified) | nt | i | nt | i | nt | 16.7%
COc1ccc(Cl)cc1NCc1nnc2n1CCCCC2 | nt | i | nt | i | nt | 2.8%
Cc1cc2c(cc1NC(=O)c1ccccc1C)n(C)c(=O)c(=O)n2C | nt | i | nt | i | nt | -2.0%
COc1cc(C(=O)NC2CCCc3ccccc32)cc(OC)c1C (stereo unspecified) | 3.6% | i | 1.3% | i | -0.4% | 6.5%
Cc1cc(-c2ccccc2)nc(Nc2nc3c(C)cccc3c(=O)[nH]2)n1 | -1.4% | i | 9.2µM* | i | -1.2% | -15.9%[11.4 µM]
CC(=O)c1cccc(NC(=S)NCCc2ccc(Cl)cc2)c1 | 0.6% | ? | 13.7% | 18.4µM* | -0.5% | 33.6%
CC1CCCC(C)N1c1ccc(S(=O)(=O)N2CCOCC2)cc1Cl (stereo unspecified) | -3.6% | i | 8.2µM* | ? | ? | -1.7%
COc1ccc(Br)cc1CN1CCC(N2CCCC2)CC1 | -1.7% | i | 23.1µM* | i | ? | 1.3%
O=C(CSc1ncc(-c2ccccc2)[nH]1)Nc1cccc(Br)c1 | nt | i | nt | i | nt | -1.8%
O=C(NCCCN1CCOCC1)c1ccc(Sc2ccc(Br)cc2)c([N+](=O)[O-])c1 | -2.5% | i | 33.1% | i | 0.3% | 1.5%
COc1ccc([N+](=O)[O-])cc1NC(=O)C(C)N(C)Cc1cccc(OC)c1OC (stereo unspecified) | 0.3% | i | 29.6% | 8.2µM* | 17.0% | -18.8%
CCC(=NCCc1c(C)[nH]c2ccccc12)C1=C(O)CC(c2ccccc2)CC1=O (stereo unspecified) | -4.6% | 4.61µM* | 4.11µM* | 3.66µM* | 10.3µM* | 10.7%
S=C(Nc1cccc(Cl)c1)N(CCCN1CCCC1)Cc1cccn1Cc1ccc(Cl)cc1 | -1.9% | ? | ? | 11.6µM* | -1.4% | -25.3%

Screening data as filed in PubChem BioAssay.
